# D1 PAM: human D1 dopamine receptor positive modulation. P21728. HEK293 TREx D1 cells, calcium flux, dopamine EC20 potentiation. potentiation, % at 10 µM. 360,000 tested, 0.036% active. AID 504651; in the data active = potentiation above about 30%; note: 0% is about no effect
# Target sequence (P21728 whole entry, looked up): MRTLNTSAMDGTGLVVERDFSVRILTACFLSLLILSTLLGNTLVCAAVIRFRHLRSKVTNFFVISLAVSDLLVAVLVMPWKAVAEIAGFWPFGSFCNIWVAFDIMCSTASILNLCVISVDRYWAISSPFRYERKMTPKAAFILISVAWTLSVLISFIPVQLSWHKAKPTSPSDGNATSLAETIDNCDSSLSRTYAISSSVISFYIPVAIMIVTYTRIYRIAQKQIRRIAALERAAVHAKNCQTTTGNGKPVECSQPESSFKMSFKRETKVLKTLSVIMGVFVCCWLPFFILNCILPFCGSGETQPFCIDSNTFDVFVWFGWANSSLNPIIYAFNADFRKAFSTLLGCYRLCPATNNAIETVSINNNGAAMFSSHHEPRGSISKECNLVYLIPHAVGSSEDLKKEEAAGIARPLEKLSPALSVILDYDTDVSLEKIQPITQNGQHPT
# USP2a inh: blocks human ubiquitin-specific protease USP2a | USP2 core, Ub-CHOP2 coupled fluorogenic reporter, 485/531 | 330,000 tested, 0.01% active | O75604 | Potency, µM (top dose mostly 38.3 µM), without a hit: at the top dose activity change, negative = inhibition, actives largely listed as inhibitors | AID 463254;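 note: potency is the fitted concentration of half-maximal effect; plate controls were DMSO wells for no effect and full inhibition by NEM control for full effect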
#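 Cell-free coupled assay: 10nM USP2 core preincubated 30min RT with compound in Tris-HCl pH 8.0/CaCl2/CHAPS buffer, then 25nM Ub-CHOP2 and 25nM reporter substrate; fluorescence (Ex 485/Em 531) read after 60min RT, normalized to NEM inhibition, concentration-response curves fitted.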
# D1 antag: antagonists of human D1 dopamine receptor; HEK293 TREx D1 cells, calcium flux, dopamine EC80; stronger effect = lower value; activity change, negative = inhibition, % at 10 µM; 360,000 tested, 3.2% active; in the data active = activity change below about -30%; note: % is set by controls: 0 for no effect and ±100 for the full control effect
#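 Antagonism measured as reduced calcium response to an EC80 dopamine addition following 180 s compound pre-read; cells were inducible HEK293 Trex D1 plated overnight at 30 C, read kinetically at 1 cycle/sec.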
# Eya2 phos inh: Eya2 (human) phosphatase inhibition; O00167; recombinant Eya2, OMFP fluorescence dephosphorylation (OMFP is methylfluorescein phosphate); Potency, µM (top dose mostly 76.9 µM), inactives show at the highest dose activity, negative = inhibition, hits mostly inhibitors; 330,000 tested, 0.006% active; AID 488837; note: potency is the fitted concentration of half-maximal effect; % is set by controls: 0 for no effect and ±100 for the full control effect
#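 Eya2 protein (added as 0.2 uM solution) was preincubated with compound for 10 min at ambient temperature in 50 mM HEPES pH 7.5, 50 mM NaCl, 5 uM MgCl2, 0.05% BSA, 1 mM DTT. OMFP (added at 50 uM) then reacted 10 min; fluorescence read at 485/525 nm.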
# D1 ag: agonists of human D1 dopamine receptor; activation, % at 2 µM; HEK293 T-REx D1 cells, calcium flux, agonist mode; 360,000 tested, 1% active; AID 504660; in the data active = activation above about 30%; note: 0% is about no effect
#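 Inducible HEK293 T-REx D1 cells, force-coupled to calcium signalling, were plated at 4000 cells/well with tetracycline and held overnight at 30 C. After no-wash calcium dye loading, compound-evoked calcium rise over 180 s flagged agonists.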
# GALK inhibitor: inhibitors of human galactokinase; P51570; Purified GALK, Kinase-Glo residual ATP luminescence; Potency, µM (doses to about 57.5 µM), for inactives: at the top dose activity change, negative = inhibition, usual class: inhibitors; 270,000 tested, 0.007% active; AID 1868; note: potency is the fitted concentration of half-maximal effect; % is set by controls: 0 for no effect and ±100 for the full control effect
#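 Luminescence from leftover ATP (Ultra-Glo luciferase/luciferin) served as read-out after a 1 h room-temperature reaction of 5 nM GALK with 35 uM ATP and 100 uM galactose.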
# * marks the source's active call; other numbers are inactive results; . = no result shown; ! = a repeat was not active. An excerpt weighted towards active compounds, which were near 3.9% of everything screened. Unless noted, calls come from the whole dose curve; as a rule, active = well fitted inhibition curve with a large enough effect; inconclusive = small, poorly fitted or top-dose-only effect, or effect the other way; inactive = flat fitted curve, though single readings scatter.
SMILES,D1 PAM,USP2a inh,D1 antag,Eya2 phos inh,D1 ag,GALK inhibitor
CC1C(=O)Nc2ccc(S(=O)(=O)NCc3ccc(N(C)C)cc3)cc2NC1=O (stereo not drawn),0,.,14,.,6,.
Cc1c(Cl)cccc1NC(=O)N1CCN(Cc2cc(=O)n3nc(-c4ccccc4F)sc3n2)CC1,-1,.,9,.,-1,.
O=C(CC(c1cccs1)N1Cc2ccccc2C1=O)Nc1ccc(F)cc1 (stereo not drawn),1,.,14,.,0,.
COc1ccc(NC(=O)c2oc3ccccc3c2NC(=O)c2cccc(F)c2)c(OC)c1,1,.,-8,.,4,.
CC(C)Oc1ccc(S(=O)(=O)N2CCOCC2)cc1NC(=O)C1COc2ccccc2O1 (stereo not drawn),-2,3%,-44*,7%,3,.
O=C(CSc1nccc(-c2cccs2)n1)Nc1ccc(F)c(Cl)c1,-7,0%,-39*,-24%,2,.
CCN(CC)c1ccc2c(c1)oc(=O)c1c(Cl)cc(=O)oc12,-5,13%,-38*,-9%,142*,-13%
CC(=O)c1ccc(N2CCN(C(=O)C3CCN(S(=O)(=O)c4ccc(Br)s4)CC3)CC2)cc1,-2,.,-15,.,16,.
CCOC(=O)c1cc2n(c1/N=C/N(C)C)-c1ccccc1C2=O,-5,22%,-10,19%,90*,3%
O=C(CCCn1c2ccccc2c(=O)c2ccccc21)Nc1cccc(Cl)c1,-1,.,-16,.,4,.
Cc1c(NC(=O)/C(C#N)=C/c2ccc(-c3cccc(Cl)c3)o2)c(=O)n(-c2ccccc2)n1C,-10,-1%,-38*,-4%,0,-1%
Cc1c(NC(=S)NC(=O)c2sc3ccccc3c2Cl)cccc1C(=O)O,14,0%,9,22%,0,14%
COc1cc(OC)c(OC)cc1CN1CCCC(C(=O)c2sccc2C)C1 (stereo not drawn),-11,-5%,-38*,5%,9,3%
COc1ccc(C(c2sc3nc(C)nn3c2O)N2CCC(O)CC2)cc1OC (stereo not drawn),-9,3%,-1,-21%,4,4%
COC(/C=C/Nc1ccc(OC)cc1)=C(C#N)C#N,-3,3%,-10,14%,1,-1%
COc1ccc(/C=C/C(=O)Nc2cc(C)nn2-c2nc3ccccc3[nH]2)cc1,-10,6%,-41*,-2%,4,1%
CCOc1ccccc1NC(=O)CCCc1nc(-c2ccccc2Cl)no1,-1,.,-25,.,5,.
N#C[C@@H]1N(Cc2ccccc2)C(=O)[C@H]2CC3C=CC21O3 (stereo partly drawn),-8,1%,-32*,14%,2,.
COc1cccc(-n2nnnc2S(C)(=O)=O)c1,0,-1%,-8,-4%,2,1%
CC(NC(=O)Nc1cccc(Cl)c1)C(c1cccs1)N1CCCC1 (stereo not drawn),-4,-1%,34,-1%,113*,1%
COc1ccccc1NS(=O)(=O)c1cc2c(cc1Cl)NC(=O)CO2,-3,.,-11,.,0,.
CCOc1cc2sc(N3CCC(C(=O)Nc4ccc(CC)cc4)CC3)nc2cc1Br,-1,.,-2,.,2,.
CC(NC(=O)C1CCN(C(=O)c2ccc(-n3ccc4ccccc43)s2)CC1)c1ccccc1 (stereo not drawn),3,.,9,.,4,.
Cc1ccc(C)n1-c1nnc(N2CCCC(C(=O)NCc3cccc(Cl)c3)C2)s1 (stereo not drawn),-1,.,5,.,-2,.
CCc1ccc(-n2c(Cc3ccccc3)nnc2SCc2nc(-c3cccs3)no2)cc1,18,.,-37*,.,84*,.
SMILES,D1 PAM,USP2a inh,D1 antag,Eya2 phos inh,D1 ag,GALK inhibitor
O=C(COC(=O)c1ccc(O)cc1)c1ccc(S(=O)(=O)N2CCCCC2)cc1,-9,-3%,-31*,-12%,9,.
COc1ccc(NC(=O)C2CCN(Cc3cnn(-c4ccccc4)c3-n3cccc3)CC2)cc1OC,-6,.,-34*,.,35*,1%
Cc1ccc(-n2ncc(C(=O)Nc3ccc4c(c3)OCO4)c2C2CCN(C(=O)OC(C)(C)C)CC2)c(C)c1,-3,.,-20,.,0,.
CCCCC(=O)Nc1cccc(-c2csc(-c3ccccc3)n2)c1,2,-2%,-4,-2%,4,1%
CCOc1ccc(CC(=O)C2C(=O)CCCC2=O)cc1OCC,-3,1%,-42*,14%,5,-1%
Cc1ccc(NC(=O)Nc2nnc(N(C)Cc3ccccc3)s2)cc1,-4,.,-17,.,1,.
CCOc1ccc(CNC(=O)c2cccc(NC(=O)C3=C(C)OCCS3)c2)cc1,3,0%,-7,-26%,6,-3%
Fc1ccc(C(CCCn2nnc(-c3cccnc3)n2)c2ccc(F)cc2)cc1,-6,-2%,-30*,-4%,17,0%
Oc1ccc(Nc2nc(-c3ccc(O)cc3)cs2)cc1,-9,-3%,-32*,-7%,41*,-3%
Cc1cc(C)n(S(=O)(=O)c2ccc(C)c(C)c2C)n1,-2,0%,-8,10%,2,2%
COc1cc2c(cc1OC)CN(C(=O)CSc1ccc(F)cc1)CC2,-4,0%,-87*,12%,1,.
C#CCOCCOCCOCCNc1nc(N2CCN(C(=O)CCCCCCCCCCNC(=O)Cn3cc(CCCCCN)nn3)CC2)nc(N2CCN(C(=O)CCCCCCCCCCNC(=O)[C@@H](CCC(=O)O)n3cc(CCCCCN)nn3)CC2)n1,-9,4%,0,-17%,39*,.
Cc1ccc(Cl)cc1-n1c(=O)c2sc3ccccc3c2n(CC(=O)NC2CCCC2)c1=O,-2,.,-9,.,1,.
CCOc1cc(CNCc2ccccc2)ccc1OCC(=O)NC1CCCCC1,-4,1%,-9,-6%,34*,-9%
CCOCCCNCc1ccc(OCc2ccccc2Cl)cc1,0,1%,-13,-2%,36*,-1%
O=C(Cc1cccs1)NNC(=S)NCc1ccc(Cl)cc1,-3,7%,-11,-2%,1,-1%
CCCN(CCC)CC(O)Cn1c2ccccc2c2ccccc21 (stereo not drawn),-4,3%,1,4%,31*,12%
NC(=O)[C@@H]1CCCNc2c(I)cc([N+](=O)[O-])cc2C(=O)N[C@@H](CCCN=C(N)N)C(=O)N[C@@H](CCCN=C(N)N)C(=O)N1,-4,-5%,-39*,11%,0,.
CCOc1ccc(S(=O)(=O)c2cc3cccc(OCC)c3oc2=O)cc1,-3,.,-7,.,2,.
COc1ccc(-c2noc(CCC(=O)NCCN3CCN(c4ccccc4F)CC3)n2)cc1,-7,2%,-5,-29%,9,1%
CC1CCc2c(sc3nnn(Cc4ccccc4Cl)c(=O)c23)C1 (stereo not drawn),1,.,5,.,2,.
COc1ccc(CNC(=O)Cn2c(=O)nc(-c3ccccc3)c3ccccc32)cc1OC,0,.,9,.,1,.
CN1CCCN(C(c2ccccc2)c2ccc(Cl)cc2)CC1 (stereo not drawn),-4,1%,-17,-16%,40*,0%
